Assay [1] relates to RAW-Dual. In words: NF-kB SEAP reporter activity, fold change vs agonist alone; higher = enhanced NF-kB activity. The essentials:
(§1)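 RAW-Dual macrophages were seeded in DMEM at 50,000 cells/well in 384-well plates, given 50 nL of library stock by pin tool, and given a PRR agonist 1 h later. Plates were held at 37 °C, 5% CO2 for 20 hours, after which supernatant was read for IRF by QuantiLuc luminescence and for NF-κB by QuantiBlue absorbance at 620 nm. Reporter activity is expressed as fold change over wells that received agonist alone. A well was called cytotoxic when IncuCyte confluency fell below 70% of agonist controls in both mask sets.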

Assay [2] concerns RAW-Dual. The experiment in a line: NF-kB SEAP reporter activity, fold change vs agonist alone; cytotoxicity flag (confluency mask): cytotoxic (confluency <70% of control); library stock concentration (final ~1000-fold dilution): 10 mM; higher = enhanced NF-kB activity. The essentials: as §1
The test system of assay [3] is RAW-Dual. The experiment in a line: NF-kB SEAP reporter activity, fold change vs agonist alone; cytotoxicity flag (confluency mask): not cytotoxic; library stock concentration (final ~1000-fold dilution): 10 mM; higher = enhanced NF-kB activity. An outline of the steps: as §1
For assay [4], the system named is RAW-Dual. In words: NF-kB SEAP reporter activity, fold change vs agonist alone; cytotoxicity flag (confluency mask): not cytotoxic; library stock concentration (final ~1000-fold dilution): 2 mM; higher = enhanced NF-kB activity. The essentials:
as §1

Where [5] appears, read: library stock concentration (final ~1000-fold dilution): 10 mM, cytotoxicity flag (confluency mask): cytotoxic (confluency <70% of control), agonist: Imiquimod (TLR7) […].
Where [6] appears, read: library stock concentration (final ~1000-fold dilution): 10 mM, cytotoxicity flag (confluency mask): cytotoxic (confluency <70% of control), agonist: MPLA (TLR4) […].
Setting [7] is: agonist: ODN 1826 (TLR9) 0.5 ug/mL.
[8] abbreviates: agonist: Pam2CSK4 (TLR2/6) 0.1 ug/mL.
The mark [9] stands for this setting: agonist: Pam3CSK4 (TLR2/1) 0.1 ug/mL.
Setting [10] is: library stock concentration (final ~1000-fold dilution): 10 mM, cytotoxicity flag (confluency mask): not cytotoxic, agonist: Imiquimod (TLR7) […].
Where [11] appears, read: library stock concentration (final ~1000-fold dilution): 10 mM, cytotoxicity flag (confluency mask): not cytotoxic, agonist: MPLA (TLR4) […].

The text below walks through data of the supplement of paper PMC10037445.

Whole data set: some 2,900 compounds, median “NF-kB SEAP reporter activity, fold change vs agonist alone” near 0.99, cut for the highest 2% near 2.6. The full list was thinned out, with the highest values kept by preference.

On to `CC(C)(C)c1cc(C=C(C#N)C#N)cc(C(C)(C)C)c1O`, for which the “NF-kB SEAP reporter activity” value turned out to be 1.7 with RAW-Dual [1] (setting [5]); 2.56 with RAW-Dual [1] (setting [6]); 5.32 in the assay on RAW-Dual [2] (agonist: LPS (TLR4) 0.1 ug/mL); 1.32 with RAW-Dual [2] (setting [7]); 0.729 with RAW-Dual [2] (setting [8]); 1.48 with RAW-Dual [2] (setting [9]).

Take `CC(C)(C)c1cc(C=C(C#N)C#N)cc(Br)c1O`: the “NF-kB SEAP reporter activity” value with RAW-Dual [1] (setting [5]) was 2.04; with RAW-Dual [1] (setting [6]), 2.25; in the assay with RAW-Dual [2] (agonist: LPS (TLR4) 0.1 ug/mL) it was 2.48; with RAW-Dual [2] (setting [7]), 1.29; with RAW-Dual [2] (setting [8]) it was 0.571; in the assay on RAW-Dual [2] (setting [9]), 0.667.

Regarding `N#CC(C#N)=Cc1ccc(O)c(O)c1`, the “NF-kB SEAP reporter activity” value in the assay with RAW-Dual [1] (setting [10]) came to 0.89; in the assay with RAW-Dual [1] (setting [11]) it was 1.33; in the assay on RAW-Dual [3] (agonist: LPS (TLR4) 0.1 ug/mL), 1.19; in the assay with RAW-Dual [3] (setting [7]), 0.619; in the assay on RAW-Dual [3] (setting [8]) it was 0.821; in the assay on RAW-Dual [3] (setting [9]) it was 0.937.

With `CN1C(=O)C23CC4(C56CC78SSC(CO)(C(=O)N7C5Nc5ccccc56)N(C)C8=O)c5ccccc5NC4N2C(=O)C1(CO)SS3` (stereo not drawn), the “NF-kB SEAP reporter activity” value in the assay with RAW-Dual [1] (setting [5]) was found to be 0.117; in the assay on RAW-Dual [1] (setting [6]), 0.183; in the assay on RAW-Dual [2] (agonist: LPS (TLR4) 0.1 ug/mL) it was 0.372; with RAW-Dual [2] (setting [7]), 0.141; in the assay with RAW-Dual [2] (setting [8]), 0.0829; with RAW-Dual [2] (setting [9]), 0.196.

With `CCC1(O)C(=O)OCc2c1cc1n(c2=O)Cc2cc3ccccc3nc2-1` (stereo not drawn), the “NF-kB SEAP reporter activity” value in the assay with RAW-Dual [1] (library stock concentration (final ~1000-fold dilution): 2 mM, cytotoxicity flag (confluency mask): not cytotoxic, agonist: Imiquimod (TLR7) […]) is 1.45; with RAW-Dual [1] (library stock concentration (final ~1000-fold dilution): 2 mM, cytotoxicity flag (confluency mask): not cytotoxic, agonist: MPLA (TLR4) […]) it was 1.83; with RAW-Dual [4] (agonist: LPS (TLR4) 0.1 ug/mL) it was 4.12; with RAW-Dual [4] (setting [7]), 1.47; with RAW-Dual [4] (setting [8]), 1.05; in the assay with RAW-Dual [4] (setting [9]), 1.74.

On to `CCc1c2c(nc3ccccc13)-c1cc3c(c(=O)n1C2)COC(=O)C3(O)CC` (stereo not drawn), for which the “NF-kB SEAP reporter activity” value in the assay with RAW-Dual [1] (setting [6]) came to 1.62; in the assay with RAW-Dual [2] (agonist: LPS (TLR4) 0.1 ug/mL), 0.384; in the assay on RAW-Dual [2] (setting [7]), 2.29; in the assay on RAW-Dual [2] (setting [8]), 0.788; in the assay on RAW-Dual [2] (setting [9]), 0.641.

As for `C=CC1CN2CCC3(C(=O)Nc4ccccc43)C2CC1/C(=C\OC)C(=O)OC` (stereo not drawn), the “NF-kB SEAP reporter activity” value with RAW-Dual [1] (setting [10]) is 0.91; in the assay on RAW-Dual [1] (setting [11]) it was 1.1; in the assay on RAW-Dual [3] (agonist: LPS (TLR4) 0.1 ug/mL) it was 0.951; in the assay with RAW-Dual [3] (setting [7]), 0.904; with RAW-Dual [3] (setting [8]), 0.882; with RAW-Dual [3] (setting [9]) it was 0.928.

Turning to `CC(=O)O.Cc1cc2c(C(C)C)c(O)c(O)c(C=O)c2c(O)c1-c1c(C)cc2c(C(C)C)c(O)c(O)c(C=O)c2c1O`, the “NF-kB SEAP reporter activity” value in the assay with RAW-Dual [1] (setting [10]) is 0.906; with RAW-Dual [1] (setting [11]), 0.963; in the assay with RAW-Dual [3] (agonist: LPS (TLR4) 0.1 ug/mL) it was 3.69; in the assay on RAW-Dual [3] (setting [7]) it was 0.908; in the assay on RAW-Dual [3] (setting [8]), 1.15; with RAW-Dual [3] (setting [9]), 1.2.

Regarding `CC[C@H]1CN2CC[C@]3(C(=O)Nc4ccccc43)[C@@H]2C[C@@H]1/C(=C\OC)C(=O)OC`, the “NF-kB SEAP reporter activity” value with RAW-Dual [1] (setting [10]) is 0.86; in the assay on RAW-Dual [1] (setting [11]), 1.04; in the assay with RAW-Dual [3] (agonist: LPS (TLR4) 0.1 ug/mL) it was 1.21; in the assay on RAW-Dual [3] (setting [7]) it was 1.05; in the assay with RAW-Dual [3] (setting [8]), 0.949; with RAW-Dual [3] (setting [9]) it was 1.03.

For `COc1cc2c(c(OC)c1OC)-c1ccc(OC)c(=O)cc1C(NC(C)=O)CC2` (stereo not drawn), the “NF-kB SEAP reporter activity” value in the assay on RAW-Dual [1] (setting [10]) amounted to 2.62; in the assay on RAW-Dual [1] (setting [11]) it was 1.98; with RAW-Dual [3] (agonist: LPS (TLR4) 0.1 ug/mL), 4.93; in the assay with RAW-Dual [3] (setting [7]), 3.47; with RAW-Dual [3] (setting [8]), 2.44; in the assay on RAW-Dual [3] (setting [9]) it was 2.52.

Turning to `CN1C2CCC1CC(OC(=O)C(CO)c1ccccc1)C2.CN1C2CCC1CC(OC(=O)C(CO)c1ccccc1)C2.O.O=S(=O)(O)O` (stereo not drawn), the “NF-kB SEAP reporter activity” value with RAW-Dual [1] (setting [10]) was found to be 0.838; with RAW-Dual [1] (setting [11]) it was 0.986; in the assay with RAW-Dual [3] (agonist: LPS (TLR4) 0.1 ug/mL) it was 0.923; in the assay with RAW-Dual [3] (setting [7]), 0.83; in the assay with RAW-Dual [3] (setting [8]) it was 0.79; in the assay on RAW-Dual [3] (setting [9]), 1.05.

Consider `CC12CCC3C(CCC4=C(O)C(=O)CCC43C)C1CCC2=O` (stereo not drawn), for which the “NF-kB SEAP reporter activity” value in the assay on RAW-Dual [1] (setting [10]) amounted to 0.986; in the assay on RAW-Dual [1] (setting [11]) it was 1.01; in the assay with RAW-Dual [3] (agonist: LPS (TLR4) 0.1 ug/mL), 1.17; with RAW-Dual [3] (setting [7]) it was 1.21; in the assay with RAW-Dual [3] (setting [8]) it was 1.07; in the assay with RAW-Dual [3] (setting [9]) it was 1.23.

`Nc1ncnc2c1ccn2C1OC(CO)C(O)C1O` (stereo not drawn): the “NF-kB SEAP reporter activity” value in the assay on RAW-Dual [1] (setting [5]) worked out at 0.147; in the assay on RAW-Dual [1] (setting [6]) it was 0.247; in the assay with RAW-Dual [2] (agonist: LPS (TLR4) 0.1 ug/mL) it was 0.531; in the assay on RAW-Dual [2] (setting [7]), 0.19; in the assay with RAW-Dual [2] (setting [8]), 0.0753; in the assay with RAW-Dual [2] (setting [9]), 0.156.

On to `Cl.NCCc1ccc(S(=O)(=O)F)cc1`, for which the “NF-kB SEAP reporter activity” value with RAW-Dual [1] (setting [10]) stood at 1.07; in the assay with RAW-Dual [1] (setting [11]), 1.23; with RAW-Dual [3] (agonist: LPS (TLR4) 0.1 ug/mL), 1.6; in the assay on RAW-Dual [3] (setting [7]) it was 1.01; in the assay on RAW-Dual [3] (setting [8]), 1.03; with RAW-Dual [3] (setting [9]), 1.9.
